From PubChem BioAssay AID1159580 (chemical genetic matrix, 2015)
About 2,000 (36%) of roughly 5,500 compounds were called active. Not shown: some 18% with an inconclusive outcome. Rule as the data show it: active = normalized growth mostly below about 0.91 (no sharp cut-off); inconclusive = no clear call, values can overlap the other calls; inactive = mostly above about 0.92. This is one part of the list.

Assay: chemical genetic growth profiling, strain panel (AID 1159580);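 also: tested at 20 µM; growth read once vehicle control cultures reached saturation at 30 °C; 1 = growth at the plate median or of vehicle wells; lower values mean less growth of the strain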
Conditions: S. cerevisiae deletion strains, growth OD
[1] = locus YAL040C, strain CLN3, stronger effect = lower value
[2] = locus YCL061C, strain MRC1 (second series), stronger effect = lower value
[3] = locus YDR363W, strain ESC2, stronger effect = lower value
[4] = locus YER002W, strain NOP16, stronger effect = lower value
[5] = locus YGR078C, strain PAC10, stronger effect = lower value
[6] = locus YMR307W, strain GAS1, stronger effect = lower value
[7] = locus YNL128W, strain TEP1, stronger effect = lower value
[8] = locus YNL153C, strain GIM3, stronger effect = lower value
[9] = locus YNL175C, strain NOP13, stronger effect = lower value
[10] = locus YNL197C, strain WHI3, stronger effect = lower value
[11] = locus YNL224C, strain SQS1, stronger effect = lower value
[12] = locus YOR083W, strain WHI5 (second series), stronger effect = lower value
[13] = locus YPL241C, strain CIN2, stronger effect = lower value

Measured: normalized growth

C[C@@H]1C(=O)NC2=Nc3cccc(Cl)c3CN21
inactive: locus YAL013W, strain DEP1, stronger effect = lower value 0.983 | [1] 1 | [2] 1 | locus YDR150W, strain NUM1, stronger effect = lower value 1.01 | [3] 1 | [4] 1 | [5] 1 | locus YGR229C, strain SMI1, stronger effect = lower value 1 | [6] 1 | [7] 1.01 | [8] 0.982 | [9] 0.992 | [10] 1 | [11] 1 | locus YNL322C, strain KRE1, stronger effect = lower value 0.997 | [12] 1.01 | locus YPL055C, strain LGE1, stronger effect = lower value 1.02 | [13] 1

O=C1CN2Cc3c(ccc(Cl)c3Cl)N=C2N1
inactive: locus YAL021C, strain ccr4, stronger effect = lower value 0.988 | locus YAL026C, strain drs2, stronger effect = lower value 0.976 | locus YAL030W, strain snc1, stronger effect = lower value 0.987 | locus YBL061C, strain skt5, stronger effect = lower value 1 | locus YBR009C, strain hhf1, stronger effect = lower value 0.966 | locus YBR023C, strain chs3, stronger effect = lower value 0.983 | locus YBR171W, strain sec66, stronger effect = lower value 0.967 | locus YBR231C, strain swc5, stronger effect = lower value 0.982 | locus YBR279W, strain paf1, stronger effect = lower value 0.978 | locus YCL011C, strain gbp2, stronger effect = lower value 0.975 | locus YCL016C, strain dcc1, stronger effect = lower value 0.978 | locus YCL061C, strain MRC1, stronger effect = lower value 0.984 | locus YCL069W, strain vba3, stronger effect = lower value 0.986 | locus YCR088W, strain abp1, stronger effect = lower value 1.03 | locus YDL005C, strain med2, stronger effect = lower value 0.96 | locus YDL040C, strain nat1, stronger effect = lower value 0.986 | locus YDR001C, strain nth1, stronger effect = lower value 1.05 | locus YDR069C, strain doa4, stronger effect = lower value 0.972 | locus YDR137W, strain rgp1, stronger effect = lower value 0.962 | locus YDR159W, strain sac3, stronger effect = lower value 0.965 | locus YDR195W, strain ref2 0.961 | locus YDR297W, strain sur2, stronger effect = lower value 0.97 | locus YDR334W, strain swr1, stronger effect = lower value 0.99 | locus YDR335W, strain msn5, stronger effect = lower value 1.01 | locus YDR392W, strain spt3, stronger effect = lower value 0.952 | locus YEL003W, strain gim4, stronger effect = lower value 0.98 | locus YEL061C, strain CIN8 (second series), stronger effect = lower value 1.04 | locus YER015W, strain faa2, stronger effect = lower value 1.03 | locus YER016W, strain bim1, stronger effect = lower value 0.979 | locus YER155C, strain BEM2 (second series), stronger effect = lower value 1.02 | locus YFR010W, strain ubp6, stronger effect = lower value 1.02 | locus YGL167C, strain pmr1, stronger effect = lower value 0.968 | locus YGL173C, strain kem1, stronger effect = lower value 0.972 | locus YGL227W, strain vid30, stronger effect = lower value 0.969 | locus YGL240W, strain doc1, stronger effect = lower value 0.97 | locus YGL253W, strain hxk2, stronger effect = lower value 0.987 | locus YHR013C, strain ard1, stronger effect = lower value 0.956 | locus YHR027C, strain rpn1, stronger effect = lower value 0.996 | locus YHR030C, strain SLT2, stronger effect = lower value 0.984 | locus YHR079C, strain IRE1, stronger effect = lower value 0.996 | locus YHR142W, strain chs7, stronger effect = lower value 1.04 | locus YJL092W, strain hpr5, stronger effect = lower value 0.983 | locus YJL095W, strain BCK1 (second series), stronger effect = lower value 0.982 | locus YJL095W, strain BCK1, stronger effect = lower value 0.973 | locus YJL115W, strain asf1, stronger effect = lower value 1.08 | locus YJL129C, strain trk1, stronger effect = lower value 0.978 | locus YJL154C, strain vps35, stronger effect = lower value 0.976 | locus YJL164C, strain tpk1, stronger effect = lower value 0.999 | locus YJL166W, strain qcr8, stronger effect = lower value 0.993 | locus YJL187C, strain SWE1, stronger effect = lower value 0.977 | locus YJR066W, strain TOR1, stronger effect = lower value 0.929 | locus YKL160W, strain elf1, stronger effect = lower value 0.996 | locus YKR026C, strain gcn3, stronger effect = lower value 0.97 | locus YKR091W, strain srl3, stronger effect = lower value 0.987 | locus YLL001W, strain dnm1, stronger effect = lower value 0.956 | locus YLL026W, stronger effect = lower value 0.975 | locus YLL041C, strain sdh2, stronger effect = lower value 0.975 | locus YLR027C, strain aat2, stronger effect = lower value 0.991 | locus YLR113W, strain HOG1, stronger effect = lower value 1.01 | locus YLR221C, strain rsa3, stronger effect = lower value 1 | locus YLR258W, strain gsy2, stronger effect = lower value 0.979 | locus YLR262C, strain YPT6 (second series), stronger effect = lower value 0.985 | locus YLR320W, strain mms22, stronger effect = lower value 1.01 | locus YLR357W, strain rsc2, stronger effect = lower value 0.925 | locus YLR370C, strain arc18, stronger effect = lower value 0.97 | locus YLR384C, strain iki3, stronger effect = lower value 1.02 | locus YML120C, strain ndi1, stronger effect = lower value 0.996 | locus YMR058W, strain fet3, stronger effect = lower value 0.978 | locus YMR125W, strain sto1, stronger effect = lower value 0.92 | locus YMR129W, stronger effect = lower value 0.964 | locus YMR205C, strain PFK2, stronger effect = lower value 0.949 | locus YMR231W, strain pep5, stronger effect = lower value 0.968 | locus YNL071W, strain lat1, stronger effect = lower value 0.985 | locus YNL183C, strain NPR1, stronger effect = lower value 0.941 | locus YNL209W, strain ssb2, stronger effect = lower value 0.987 | locus YNL248C, strain rpa49, stronger effect = lower value 0.997 | locus YNL322C, strain KRE1 (second series), stronger effect = lower value 0.985 | locus YNR049C, strain mso1, stronger effect = lower value 1.02 | locus YOR001W, strain rrp6, stronger effect = lower value 0.996 | locus YOR070C, strain gyp1, stronger effect = lower value 1.03 | locus YOR080W, strain dia2, stronger effect = lower value 0.963 | locus YOR083W, strain WHI5, stronger effect = lower value 0.999 | locus YOR106W, strain vam3, stronger effect = lower value 0.991 | locus YOR231W, strain MKK1, stronger effect = lower value 0.989 | locus YOR265W, strain rbl2, stronger effect = lower value 0.988 | locus YOR270C, strain vph1, stronger effect = lower value 0.957 | locus YOR290C, strain snf2, stronger effect = lower value 0.957 | locus YPL051W, strain arl3, stronger effect = lower value 1 | locus YPL078C, strain atp4, stronger effect = lower value 0.995 | locus YPL106C, strain sse1, stronger effect = lower value 0.958 | locus YPL240C, strain hsp82, stronger effect = lower value 0.97 | locus YPL256C, strain CLN2, stronger effect = lower value 1.01
active: locus YEL037C, strain rad23, stronger effect = lower value 1.09 [resistant] | locus YER111C, strain swi4, stronger effect = lower value 1.1 [resistant] | locus YLR342W, strain FKS1, stronger effect = lower value 1.11 [resistant]

CN1CC(O)C(O)C(O)C1CO (stereo unspecified)
inactive: [1] 1 | [2] 1 | [3] 0.997 | [4] 1.01 | [5] 1.01 | [6] 0.998 | [7] 0.975 | [8] 1.01 | [9] 0.992 | [10] 1 | [11] 0.992 | [12] 1 | [13] 1.01
